According to ChEMBL document CHEMBL3988442, “University of Dundee, Small-Polar-MMV Screening Library” (2021):
For some of these results: Measured potencies and affinities stand elsewhere.

Key:
Parameters in all cases: scale not given: direction of the effect not stated beside the values
[1] = biological target: Protein translocase subunit SecA (Escherichia coli (strain K12)) (UniProt P10408); assay: Assay to Identify E. coli SecA ATPase Inhibitors; type: functional; conditions: 30 µM
[2] = biological target: T1, Ubiquitin-activating enzyme e1, putative (Leishmania donovani (strain BPK282A1)) (UniProt E9BSI1); assay: Leishmania donovani Ubiquitin Activating Enzyme (LdE1); type: functional; conditions: 30 µM
T1 sequence (whole entry): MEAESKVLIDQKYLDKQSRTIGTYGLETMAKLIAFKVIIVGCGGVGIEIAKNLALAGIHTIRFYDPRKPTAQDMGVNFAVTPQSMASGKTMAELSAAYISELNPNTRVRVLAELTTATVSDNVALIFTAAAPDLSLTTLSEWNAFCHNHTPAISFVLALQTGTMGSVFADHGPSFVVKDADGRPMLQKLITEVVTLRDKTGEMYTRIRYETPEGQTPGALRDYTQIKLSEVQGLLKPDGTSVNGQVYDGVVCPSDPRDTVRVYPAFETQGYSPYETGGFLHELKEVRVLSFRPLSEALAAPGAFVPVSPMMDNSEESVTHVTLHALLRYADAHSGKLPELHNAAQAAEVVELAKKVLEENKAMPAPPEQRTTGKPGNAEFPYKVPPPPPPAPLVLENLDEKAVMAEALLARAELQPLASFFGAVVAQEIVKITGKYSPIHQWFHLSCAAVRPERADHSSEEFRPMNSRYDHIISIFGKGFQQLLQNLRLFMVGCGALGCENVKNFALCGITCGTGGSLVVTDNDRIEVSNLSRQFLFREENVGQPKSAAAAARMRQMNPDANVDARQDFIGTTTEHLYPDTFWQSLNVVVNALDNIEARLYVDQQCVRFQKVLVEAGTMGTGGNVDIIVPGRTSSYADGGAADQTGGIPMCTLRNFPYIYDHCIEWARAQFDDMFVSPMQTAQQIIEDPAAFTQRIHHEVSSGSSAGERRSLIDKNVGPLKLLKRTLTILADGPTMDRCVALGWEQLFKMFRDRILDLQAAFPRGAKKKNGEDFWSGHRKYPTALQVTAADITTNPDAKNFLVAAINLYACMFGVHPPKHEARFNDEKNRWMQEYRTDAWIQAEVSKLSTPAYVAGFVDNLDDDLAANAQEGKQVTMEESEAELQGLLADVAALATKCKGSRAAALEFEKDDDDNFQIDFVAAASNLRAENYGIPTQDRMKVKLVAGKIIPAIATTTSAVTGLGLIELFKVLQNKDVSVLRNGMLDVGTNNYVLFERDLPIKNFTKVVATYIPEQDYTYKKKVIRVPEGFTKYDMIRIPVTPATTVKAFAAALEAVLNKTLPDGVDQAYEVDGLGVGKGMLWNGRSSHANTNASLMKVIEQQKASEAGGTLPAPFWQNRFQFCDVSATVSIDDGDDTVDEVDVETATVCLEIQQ

[3] = biological target: AMP-activated protein kinase, AMPK (Homo sapiens) (UniProt P54646+O43741+P54619+Q9UGJ0+Q9Y478+Q13131+Q9UGI9); assay: AMP-dependent Kinase enzyme assay. An in vitro enzyme assay that detects ADP turnover that is directly proportional to AMPK activity. This uses naive AMPK that is activated during the assay with MK-8722; type: functional; conditions: 30 µM
[4] = biological target: Sialic acid-binding Ig-like lectin 9 (Homo sapiens) (UniProt Q9Y336); assay: Hs-Siglec9 ALPHAscreen SOP 20170721; conditions: 10 µM
[5] = test system: Trypanosoma cruzi; assay: Trypanosoma cruzi phosphomannomutase and mannose-1-phosphate guanylyltransferase assay; type: functional; conditions: 10 µM
[6] = biological target: T2, Arginase-2, mitochondrial (Homo sapiens) (UniProt P78540); assay: in vitro enzyme assay to detect the production of urea directly proportional to the activity of Arginase II; type: functional; conditions: 33.3 µM; note: in the data most compounds retested in dose-response had high values
T2 sequence (whole entry): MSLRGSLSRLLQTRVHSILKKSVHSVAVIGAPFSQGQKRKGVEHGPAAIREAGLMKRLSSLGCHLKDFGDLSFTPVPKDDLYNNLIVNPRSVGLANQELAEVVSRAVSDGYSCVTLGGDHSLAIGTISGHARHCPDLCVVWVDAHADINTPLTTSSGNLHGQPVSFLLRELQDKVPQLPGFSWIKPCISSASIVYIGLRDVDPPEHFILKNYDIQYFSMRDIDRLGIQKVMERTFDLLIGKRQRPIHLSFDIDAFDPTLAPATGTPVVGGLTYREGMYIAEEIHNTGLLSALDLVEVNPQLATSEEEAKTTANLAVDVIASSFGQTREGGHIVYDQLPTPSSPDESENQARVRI

[7] = biological target: T3, Proteasome subunit beta (Trypanosoma cruzi) (UniProt O96673); assay: Trypanosoma cruzi proteasome chymotrypsin-like activity (TcProtChymo) assay.; note: in the data most compounds retested in dose-response had high values; type: functional; conditions: 9.37 µM
T3 sequence (whole entry): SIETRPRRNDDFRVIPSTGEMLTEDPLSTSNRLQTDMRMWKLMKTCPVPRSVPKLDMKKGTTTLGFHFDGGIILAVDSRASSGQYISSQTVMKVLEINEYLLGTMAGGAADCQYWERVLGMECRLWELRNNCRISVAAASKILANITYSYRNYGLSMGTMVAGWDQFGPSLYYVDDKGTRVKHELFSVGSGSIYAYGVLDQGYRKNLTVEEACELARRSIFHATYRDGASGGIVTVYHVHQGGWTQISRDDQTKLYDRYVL

[8] = species: Homo sapiens; assay: To identify inhibition of the IFN signalling (Jak-Stat) pathway via expression of an eGFP reporter gene under the control of an IFN-stimulated response element (ISRE) containing MxA promoter.; type: functional; conditions: 30 µM
[9] = biological target: T4, Tyrosyl-tRNA synthetase, putative (Trypanosoma cruzi (strain CL Brener)) (UniProt Q4DSP6); assay: Trypanosoma cruzi tyrosyl tRNA synthetase (TcYRS) _High Tyrosine SOP; type: functional; conditions: 30 µM; note: in the data most compounds retested in dose-response had high values
T4 sequence (whole entry): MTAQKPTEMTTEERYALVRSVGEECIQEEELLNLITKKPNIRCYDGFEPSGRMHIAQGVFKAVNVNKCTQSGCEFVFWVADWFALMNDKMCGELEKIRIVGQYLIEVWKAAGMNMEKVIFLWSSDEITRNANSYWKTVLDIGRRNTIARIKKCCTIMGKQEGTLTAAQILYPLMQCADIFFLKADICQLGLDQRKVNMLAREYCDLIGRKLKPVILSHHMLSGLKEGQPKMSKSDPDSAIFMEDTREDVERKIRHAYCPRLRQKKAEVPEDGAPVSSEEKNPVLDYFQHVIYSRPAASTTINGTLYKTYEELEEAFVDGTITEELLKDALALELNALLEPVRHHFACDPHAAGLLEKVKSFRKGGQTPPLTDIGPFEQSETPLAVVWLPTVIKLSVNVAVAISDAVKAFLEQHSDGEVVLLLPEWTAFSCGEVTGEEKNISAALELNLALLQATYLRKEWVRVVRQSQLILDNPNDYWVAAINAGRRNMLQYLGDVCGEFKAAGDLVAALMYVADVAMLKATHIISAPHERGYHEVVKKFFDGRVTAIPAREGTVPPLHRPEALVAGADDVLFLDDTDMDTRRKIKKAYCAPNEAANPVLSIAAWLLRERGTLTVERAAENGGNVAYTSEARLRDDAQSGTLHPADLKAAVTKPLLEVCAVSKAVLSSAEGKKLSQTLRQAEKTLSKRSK

[10] = biological target: T4, Tyrosyl-tRNA synthetase, putative (Trypanosoma cruzi (strain CL Brener)); assay: Trypanosoma cruzi tyrosyl tRNA synthetase (TcYRS) SOP; type: functional; conditions: 30 µM
[11] = biological target: Chromo domain-containing protein 1 (Saccharomyces cerevisiae (strain ATCC 204508 / S288c) (Baker's yeast)) (UniProt P32657); assay: ScCHD-1 Enzyme Inhibition Assay; type: functional; conditions: 30 µM; note: in the data most compounds retested in dose-response had high values
Sequence of Chromo domain-containing protein 1 (Saccharomyces cerevisiae (strain ATCC 204508 / S288c) (Baker's yeast)) (P32657 whole entry, the tested form may be a part): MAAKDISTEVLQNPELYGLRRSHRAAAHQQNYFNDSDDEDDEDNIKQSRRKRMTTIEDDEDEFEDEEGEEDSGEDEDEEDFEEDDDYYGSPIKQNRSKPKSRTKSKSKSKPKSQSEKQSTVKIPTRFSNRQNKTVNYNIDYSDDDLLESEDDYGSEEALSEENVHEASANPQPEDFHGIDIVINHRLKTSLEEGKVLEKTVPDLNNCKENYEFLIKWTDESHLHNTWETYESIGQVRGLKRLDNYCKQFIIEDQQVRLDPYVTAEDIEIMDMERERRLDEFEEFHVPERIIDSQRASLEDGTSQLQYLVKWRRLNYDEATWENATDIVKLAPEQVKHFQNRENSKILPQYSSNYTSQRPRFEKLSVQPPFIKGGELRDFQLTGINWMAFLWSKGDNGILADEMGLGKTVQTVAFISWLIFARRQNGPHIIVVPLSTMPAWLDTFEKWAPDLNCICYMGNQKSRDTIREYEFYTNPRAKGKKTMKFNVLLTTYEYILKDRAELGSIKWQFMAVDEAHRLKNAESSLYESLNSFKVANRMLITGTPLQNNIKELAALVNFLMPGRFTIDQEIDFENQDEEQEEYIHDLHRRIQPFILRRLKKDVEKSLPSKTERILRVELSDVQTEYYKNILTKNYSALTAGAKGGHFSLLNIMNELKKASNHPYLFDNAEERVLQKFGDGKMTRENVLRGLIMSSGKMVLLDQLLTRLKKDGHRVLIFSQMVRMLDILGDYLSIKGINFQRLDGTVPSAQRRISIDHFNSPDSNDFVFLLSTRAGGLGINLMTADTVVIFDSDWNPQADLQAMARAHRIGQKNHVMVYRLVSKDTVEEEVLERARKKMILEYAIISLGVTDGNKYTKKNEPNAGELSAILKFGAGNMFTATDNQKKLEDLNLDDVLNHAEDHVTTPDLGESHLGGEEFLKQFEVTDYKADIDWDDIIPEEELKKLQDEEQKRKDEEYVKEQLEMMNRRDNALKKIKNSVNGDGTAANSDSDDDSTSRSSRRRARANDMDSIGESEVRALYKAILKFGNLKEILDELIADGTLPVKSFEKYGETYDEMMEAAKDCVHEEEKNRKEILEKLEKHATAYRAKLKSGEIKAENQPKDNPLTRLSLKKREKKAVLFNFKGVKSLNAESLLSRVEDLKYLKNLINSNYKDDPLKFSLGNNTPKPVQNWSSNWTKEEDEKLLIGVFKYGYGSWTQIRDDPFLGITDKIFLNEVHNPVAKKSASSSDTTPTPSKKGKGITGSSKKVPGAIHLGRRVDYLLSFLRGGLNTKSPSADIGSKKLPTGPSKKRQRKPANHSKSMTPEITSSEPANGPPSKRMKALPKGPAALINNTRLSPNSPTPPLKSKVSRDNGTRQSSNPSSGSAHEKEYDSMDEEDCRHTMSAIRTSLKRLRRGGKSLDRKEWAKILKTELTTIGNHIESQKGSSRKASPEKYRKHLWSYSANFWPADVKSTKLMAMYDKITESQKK

Sequence of Protein translocase subunit SecA (Escherichia coli (strain K12)) (P10408 whole entry): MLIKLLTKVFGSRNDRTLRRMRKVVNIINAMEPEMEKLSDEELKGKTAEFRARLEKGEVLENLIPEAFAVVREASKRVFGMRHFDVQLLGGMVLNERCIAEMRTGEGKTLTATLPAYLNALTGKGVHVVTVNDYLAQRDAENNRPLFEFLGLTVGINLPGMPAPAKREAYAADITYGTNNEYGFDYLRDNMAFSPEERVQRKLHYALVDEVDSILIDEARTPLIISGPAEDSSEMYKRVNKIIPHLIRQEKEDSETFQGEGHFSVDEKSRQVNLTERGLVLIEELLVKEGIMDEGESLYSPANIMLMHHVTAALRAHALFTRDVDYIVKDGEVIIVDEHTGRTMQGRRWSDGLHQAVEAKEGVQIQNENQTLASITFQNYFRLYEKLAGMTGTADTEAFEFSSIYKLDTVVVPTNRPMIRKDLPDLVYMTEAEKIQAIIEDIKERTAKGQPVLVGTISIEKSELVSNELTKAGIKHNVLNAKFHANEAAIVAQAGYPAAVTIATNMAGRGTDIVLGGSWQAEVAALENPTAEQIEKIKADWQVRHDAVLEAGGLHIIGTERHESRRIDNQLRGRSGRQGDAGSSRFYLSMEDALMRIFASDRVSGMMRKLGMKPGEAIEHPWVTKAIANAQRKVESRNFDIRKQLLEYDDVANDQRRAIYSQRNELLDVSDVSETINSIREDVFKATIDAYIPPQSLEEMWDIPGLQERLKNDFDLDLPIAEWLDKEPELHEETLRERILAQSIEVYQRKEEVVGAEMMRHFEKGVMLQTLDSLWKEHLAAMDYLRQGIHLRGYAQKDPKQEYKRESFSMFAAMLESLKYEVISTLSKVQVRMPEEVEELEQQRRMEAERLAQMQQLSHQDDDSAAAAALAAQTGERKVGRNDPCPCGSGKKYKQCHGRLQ
Sequence of Sialic acid-binding Ig-like lectin 9 (Homo sapiens) (Q9Y336 whole entry): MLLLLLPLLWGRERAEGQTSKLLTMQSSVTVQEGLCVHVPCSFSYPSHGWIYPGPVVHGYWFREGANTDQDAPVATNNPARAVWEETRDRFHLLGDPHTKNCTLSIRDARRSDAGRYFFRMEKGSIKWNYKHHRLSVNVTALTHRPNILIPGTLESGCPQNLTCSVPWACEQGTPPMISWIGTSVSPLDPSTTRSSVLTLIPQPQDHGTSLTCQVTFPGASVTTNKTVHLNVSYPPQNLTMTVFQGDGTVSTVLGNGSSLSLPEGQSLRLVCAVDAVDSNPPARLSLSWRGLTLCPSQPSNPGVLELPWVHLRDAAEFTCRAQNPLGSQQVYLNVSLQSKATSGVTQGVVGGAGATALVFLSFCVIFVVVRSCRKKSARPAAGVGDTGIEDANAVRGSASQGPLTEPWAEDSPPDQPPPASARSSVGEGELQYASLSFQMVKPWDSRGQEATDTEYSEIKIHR

Compound	Percent Effect [1]	Percent Effect [2]	Percent Effect [3]	Percent Effect [4]	Percent Effect [5]	Percent Effect [6]	Percent Effect [7]	Percent Effect [8]	Percent Effect [9]	Percent Effect [10]	Percent Effect [11]
Cn1cc(CN2CC[C@@H]3O[C@H](C(=O)N4CCOCC4)C[C@@H]32)cn1	1.91%	-2.7%	0.801%	-2.48%	-3.91%	2.5%	-0.0845%	-20.5%	-46.5%	-3.66%	4.62%
Cc1cc(-c2cnc(N3CCNC(=O)C3)nc2-c2cccnc2C)on1	-2.87%	8%	5.98%	8.08%	1.97%	-2.1%	7.49%	1.83%	5.32%	11.5%	-10.5%
CSc1ncccc1C(=O)NCc1ccc(CS(=O)(=O)NC(C)C)cc1	-2.86%	13.9%	2.75%	-0.901%	-1.74%	3.23%	15.4%	21.4%	2.08%	2.53%	-26.4%
CC(NC(=O)NCCCn1cncn1)c1ccc2c(c1)OCCO2 (stereo not given)	-1.3%	18.9%	-2.43%	0.133%	-3.81%	-1.66%	14.2%	6.17%	2.97%	15.8%	-2.48%
O=C(c1ccc(F)cc1)N1CCN2C[C@H](OCc3ccccn3)C[C@H]2C1	-5.08%	8.11%	5.44%	-1.47%	-2.83%	1.59%	20.7%	-8.06%	7.57%	12.8%	1.66%
